Laboratory results taken from PubChem BioAssay (Tox21).
Where “and” joins values, the source holds several entries; their conditions need not be identical. Equal values may be shown once. Records with an inconclusive call do not appear. Calls of active or inactive are those of the source. The call rests on the fitted dose curve; in most records, active means well fitted curve in the direction sought with a large enough effect in the repeat runs; inconclusive means weak or mixed curves; inactive means no such curve, though single readings can be large; an effect the other way counts as inactive or inconclusive.

What was measured:
[1] = qHTS RealTime-Glo MT Cell Viability Assay in HepG2 cells - 40 hour (AID 1224870); further: nearly all actives have a fitted effect of over 50% in size
How it was run: (§1)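 HepG2 cells mixed with RealTime-Glo MT reagents (NanoLuc plus cell-permeant prosubstrate) were seeded at 600 cells/well, incubated 5 h at 37 C/5% CO2, then pinned with compounds in DMSO; nonlytic luminescence tracked viability during 40 h treatment.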

[2] = A CellTox Green Cytotoxicity Assay to monitor cytotoxicity in HEK293 cells - 40 hour (AID 1224871); further: nearly all actives have a fitted effect of over 45% in size
How it was run: (§2)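 Cells (HEK293, 600/well) and dye reagent are dispensed together. After 5 h at 37 C, 23 nL compound is pinned in. Plates stay at 37 C for 40 h with fluorescence read at 0h, 8h, 16h, 24h, 32h and 40h.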

[3] = qHTS RealTime-Glo MT Cell Viability Assay in HEK293 cells - 16 hour (AID 1224872); further: top concentration of the series differs between compounds; nearly all actives have a fitted effect of over 50% in size
How it was run: (§3)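 HEK293 cells were seeded at 600 cells/well together with NanoLuc luciferase and cell-permeant prosubstrate, preincubated 5 h at 37 C/5% CO2, then given compound in DMSO by pintool. Luminescence from viable-cell prosubstrate reduction was read repeatedly over 40 h.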

[4] = qHTS RealTime-Glo MT Cell Viability Assay in HepG2 cells - 8 hour (AID 1224873); further: nearly all actives have a fitted effect of over 55% in size
How it was run: as §1

[5] = qHTS RealTime-Glo MT Cell Viability Assay in HEK293 cells - 40 hour (AID 1224874); details: RealTime-Glo luminescence; max response: active compounds read low; further: nearly all actives have a fitted effect of over 50% in size; further: potency means the concentration at half of the fitted maximal effect
How it was run: (§4)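 Real-time viability in HEK293: signal arises when living cells convert a prosubstrate for NanoLuc in the medium, so luminescence tracks viable cell number. Compound (23 nL, DMSO) added 5 h post-seeding; kinetic reads at 0–40 h, 37 C.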

[6] = A CellTox Green Cytotoxicity Assay to monitor cytotoxicity in HEK293 cells - 24 hour (AID 1224875); further: series mostly up to about 77 µM; nearly all actives have a fitted effect of over 45% in size
How it was run: as §2

[7] = A CellTox Green Cytotoxicity Assay to monitor cytotoxicity in HepG2 cells - 16 hour (AID 1224876); further: nearly all actives have a fitted effect of over 45% in size
How it was run: (§5)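 Cells and non-lytic dye reagent are dispensed together (600 HepG2 cells/well) and incubated 5 h before DMSO compound transfer. Kinetic fluorescence is then recorded in the same wells during 40 h at 37 C.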

[8] = qHTS RealTime-Glo MT Cell Viability Assay in HepG2 cells - 32 hour (AID 1224877); further: nearly all actives have a fitted effect of over 55% in size
How it was run: (§6)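 HepG2 cells were seeded at 600 cells/well together with NanoLuc luciferase and a cell-permeant prosubstrate, preincubated 5 h at 37 C/5% CO2, then pin-dosed with compounds in DMSO. Nonlytic luminescence from viable cells was read at each time point.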

[9] = A CellTox Green Cytotoxicity Assay to monitor cytotoxicity in HepG2 cells - 24 hour (AID 1224878); further: nearly all actives have a fitted effect of over 45% in size
How it was run: as §5

[10] = A CellTox Green Cytotoxicity Assay to monitor cytotoxicity in HepG2 cells - 40 hour (AID 1224879); further: nearly all actives have a fitted effect of over 40% in size
How it was run: as §5

[11] = qHTS RealTime-Glo MT Cell Viability Assay in HEK293 cells - 0 hour (AID 1224880)
How it was run: as §4

[12] = A CellTox Green Cytotoxicity Assay to monitor cytotoxicity in HepG2 cells - 0 hour (AID 1224882); further: nearly all actives have a fitted effect of over 35% in size
How it was run: as §5

[13] = A CellTox Green Cytotoxicity Assay to monitor cytotoxicity in HepG2 cells - 32 hour (AID 1224883); further: nearly all actives have a fitted effect of over 50% in size
How it was run: as §5

[14] = A CellTox Green Cytotoxicity Assay to monitor cytotoxicity in HEK293 cells - 8 hour (AID 1224884); further: nearly all actives have a fitted effect of over 35% in size
How it was run: as §2

[15] = qHTS RealTime-Glo MT Cell Viability Assay in HepG2 cells - 16 hour (AID 1224885); further: nearly all actives have a fitted effect of over 50% in size
How it was run: as §6

[16] = qHTS RealTime-Glo MT Cell Viability Assay in HEK293 cells - 24 hour (AID 1224886); further: nearly all actives have a fitted effect of over 50% in size; further: potency means the concentration at half of the fitted maximal effect
How it was run: as §3

[17] = qHTS RealTime-Glo MT Cell Viability Assay in HEK293 cells - 8 hour (AID 1224887)
How it was run: as §4

[18] = A CellTox Green Cytotoxicity Assay to monitor cytotoxicity in HEK293 cells - 16 hour (AID 1224888); further: nearly all actives have a fitted effect of over 35% in size
How it was run: as §2

[19] = qHTS RealTime-Glo MT Cell Viability Assay in HepG2 cells - 0 hour (AID 1224889); further: nearly all actives have a fitted effect of over 50% in size
How it was run: as §6

[20] = A CellTox Green Cytotoxicity Assay to monitor cytotoxicity in HEK293 cells - 32 hour (AID 1224881); further: nearly all actives have a fitted effect of over 40% in size
How it was run: as §2
On the % scale 0 is the no-effect control and ±100 the full control effect.

O=C(c1ccc(O)cc1)c1ccc(O)cc1O
inactive: Potency [1] | Potency [2] | Potency [3] | Potency [4] | max response [5] -21.4% | Potency [6] | Potency [7] | Potency [8] | Potency [9] | Potency [10] | Potency [11] | Potency [12] | Potency [13] | Potency [14] | Potency [15] | Potency [16] | Potency [17] | Potency [18] | Potency [19]

CCCCC(CC)COC(C)=O (configuration not stated)
inactive: Potency [1] | Potency [2] | Potency [3] | Potency [4] | max response [5] 1.23% and 1.38% | Potency [6] | Potency [7] | Potency [8] | Potency [9] | Potency [10] | Potency [11] | Potency [12] | Potency [13] | Potency [14] | Potency [15] | Potency [16] | Potency [17] | Potency [18] | Potency [19]

NS(=O)(=O)c1cc2c(cc1Cl)NC=NS2(=O)=O
inactive: Potency [1] | Potency [2] | Potency [3] | Potency [4] | max response [5] 7.37% and 0.52% | Potency [7] | Potency [8] | Potency [9] | Potency [10] | Potency [11] | Potency [20] | Potency [12] | Potency [13] | Potency [14] | Potency [15] | Potency [16] | Potency [17] | Potency [18] | Potency [19]

Cc1ccc(N)c(S(=O)(=O)O)c1
inactive: Potency [1] | Potency [2] | Potency [3] | Potency [4] | max response [5] -4.11% and 2.65% | Potency [6] | Potency [7] | Potency [8] | Potency [9] | Potency [10] | Potency [11] | Potency [12] | Potency [13] | Potency [14] | Potency [15] | Potency [16] | Potency [17] | Potency [18] | Potency [19]

CCCCCCC(C)(C)S
inactive: Potency [1] | Potency [2] | Potency [3] | Potency [4] | max response [5] 2.32% and -0.908% | Potency [6] | Potency [7] | Potency [8] | Potency [9] | Potency [10] | Potency [11] | Potency [20] | Potency [12] | Potency [13] | Potency [14] | Potency [15] | Potency [16] | Potency [17] | Potency [18] | Potency [19]

S=c1nc[nH]c2nc[nH]c12
inactive: Potency [1] | Potency [2] | Potency [3] | Potency [4] | Potency [6] | Potency [7] | Potency [8] | Potency [9] | Potency [10] | Potency [11] | Potency [12] | Potency [13] | Potency [14] | Potency [15] | Potency [17] | Potency [18] | Potency [19]
active: Potency [5] 16.9 µM | Potency [16] 19 µM

CCCCCCCCC
inactive: Potency [1] | Potency [2] | Potency [3] | Potency [4] | max response [5] 9.17% and -1.35% | Potency [7] | Potency [8] | Potency [9] | Potency [10] | Potency [11] | Potency [20] | Potency [12] | Potency [13] | Potency [14] | Potency [15] | Potency [16] | Potency [17] | Potency [18] | Potency [19]

CCCCNC(N)=O
inactive: Potency [1] | Potency [2] | Potency [3] | Potency [4] | max response [5] 5.63% and 4.35% | Potency [7] | Potency [8] | Potency [9] | Potency [10] | Potency [11] | Potency [12] | Potency [13] | Potency [14] | Potency [15] | Potency [16] | Potency [17] | Potency [18] | Potency [19]

OCC#CCO
inactive: Potency [1] | Potency [2] | Potency [3] | Potency [4] | max response [5] 0.572% and 1.12% | Potency [7] | Potency [8] | Potency [9] | Potency [10] | Potency [11] | Potency [12] | Potency [13] | Potency [14] | Potency [15] | Potency [16] | Potency [17] | Potency [18] | Potency [19]

Cc1cc(O)cc(C)c1Cl
inactive: Potency [1] | Potency [2] | Potency [3] | Potency [4] | max response [5] -8.32% and -0.996% | Potency [7] | Potency [8] | Potency [9] | Potency [10] | Potency [11] | Potency [12] | Potency [13] | Potency [14] | Potency [15] | Potency [16] | Potency [17] | Potency [18] | Potency [19]

CCCCCCCCCCC=CC1CC(=O)OC1=O (configuration not stated)
inactive: Potency [1] | Potency [2] | Potency [3] | Potency [4] | max response [5] 0.806% and -0.583% | Potency [7] | Potency [8] | Potency [9] | Potency [10] | Potency [11] | Potency [20] | Potency [12] | Potency [13] | Potency [14] | Potency [15] | Potency [16] | Potency [17] | Potency [18] | Potency [19]
